Measurements taken from PubChem BioAssay (NCI).
The panel holds about 79,000 compounds, 15% with a hit somewhere; the sample as a whole holds those more often. Active and inactive are the calls of the source. Rule as the data show it: active = growth inhibition above about 70%; inactive = the rest.

experiment: NCI Yeast Anticancer Drug Screen. Data for the sgs1 mgt1 strain (AID 161);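 also: 0% = growth of cultures given vehicle only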; settings: S. cerevisiae sgs1 mgt1 strain, at 5.0 µM (retest, dose inferred, filed as 0.5), hits give high values
How it was run: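 Inhibition of yeast growth, normalised to vehicle-treated controls, is reported for a strain bearing genetic alterations in DNA damage repair.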

| SMILES | growth inhibition |
| --- | --- |
| CN(Cc1cc(C(C)(C)C)cc(Br)c1O)Cc1cc(C(C)(C)C)cc(Br)c1O | -9% (inactive) |
| Oc1cc2c(cc1C(c1ccc(F)cc1)N1CCCCC1)OCO2 (configuration not stated) | 6% (inactive) |
| CCCCCCCN(CCCCCCC)CC(O)Cc1cc2c(c3ccccc13)CCCC2 (configuration not stated) | 36% (inactive) |
| Cc1c2ccncc2c(C)c2c1sc1ccccc12 | 43% (inactive) |
| c1ccc2c(c1)OCC(CNCCNCC1COc3ccccc3O1)O2 (configuration not stated) | 70% (active) |
| CC(C)(C)c1ccc(Sc2ncnc3ccccc23)cc1 | 2% (inactive) |
| C(#Cc1ccccc1)Sc1ccccc1 | 1% (inactive) |
| CCOC(=O)NC(NNc1ccc([N+](=O)[O-])cc1[N+](=O)[O-])(C(F)(F)F)C(F)(F)F | 6% (inactive) |
| O=C1/C(=C/c2cccc(O)c2)COc2ccccc21 | 63% (inactive) |
| CNC1=C2NC(=O)/C(C)=C\C=C\C(C)C(O)C(C)C(O)C(C)C(OC(C)=O)C(C)C(OC)/C=C/OC3(C)Oc4c(C)c(O)c(c(c4C3=O)C1=O)C2=O (configuration not stated) | 1% (inactive) |
| COc1ccc(Cc2c(-c3ccc(C)cc3)n[nH]c(=O)c2C2C(=O)N(c3ccccc3)N=C2c2ccccc2)cc1 (configuration not stated) | 97% (active) |
| Cc1ccc(Cc2n[nH]c(=O)n2N2C(=O)c3ccccc3C2=O)cc1 | 9% (inactive) |
| COc1cc2c(c(C3C(=O)N(C)c4ccc(Br)cc43)c1OC)OCO2 (configuration not stated) | -1% (inactive) |
| CCCCCCCCC1N(C)CCCN1C | -37% (inactive) |
| C1=Cc2ccccc2/C1=C/c1ccccc1 | 1% (inactive) |
| COC(=O)c1ccc2ccccc2c1C(=O)c1ccc(F)cc1 | 4% (inactive) |
| CCNC(=S)N/N=C(/C)c1cccc(/C(C)=N\NC(=S)NCC)n1 | 13% (inactive) |
| c1ccc2c(c1)ccc1ncccc12 | 0% (inactive) |
| Cc1nc(N)nn1C | -3% (inactive) |
| COC(=O)C1=C(C)NC(C)=C(C(=O)OC)C1c1ccc(NCc2ccccc2)c([N+](=O)[O-])c1 | -1% (inactive) |
| CCc1ccccc1NC(=O)C(C#N)C1=C(Cl)C(=O)c2ccccc2C1=O (configuration not stated) | 51% (inactive) |
| O=C(O)c1ccc2ccccc2c1C(=O)c1cccc2ccccc12 | 0% (inactive) |

same assay, conditions: S. cerevisiae sgs1 mgt1 strain, at 50.0 µM (retest, dose inferred, filed as 5.0), hits give high values

| SMILES | growth inhibition |
| --- | --- |
| CCN(CC)CCOC(=O)C1CCCCC1C(=O)C1CCCCC1 (configuration not stated) | 5% (inactive) |
| O=c1c2cc(Br)ccc2ncn1COCc1ccccc1 | 19% (inactive) |
| C=C1C(=O)OC2C1CCC(=C)C1CC(O)C(=C)C12 (configuration not stated) | 70% (active) |
| CCC(CC)=NNc1ccc([N+](=O)[O-])cc1 | 97% (active) |
| CCN(CC)CCNc1ccc(C)c2oc3ccc(O)cc3c(=O)c12 | 29% (inactive) |
| CCOC(=O)C[P+](c1ccc(C)cc1)(c1ccc(C)cc1)c1ccc(C)cc1 | 82% (active) |
| Cc1ccc(C)c(C(=O)/C=C/C(=O)O)c1 | 100% (active) |
| CCCC/C=C(/CCCCOCOCCOC)[Si](C)(C)C | 6% (inactive) |
| C=C1C2Oc3ccccc3C1N(c1ccccc1)O2 (configuration not stated) | 62% (inactive) |
| NC(=O)N/N=C1/CC2CCCCC2c2ccccc21 (configuration not stated) | 66% (inactive) |
| CC(CCN)(CCN)[N+](=O)[O-] | 27% (inactive) |
| COC(=O)/C=C(\NC1CC(OC2C[C@](O)(C(C)=O)Cc3c(O)c4c(c(O)c32)C(=O)c2c(OC)cccc2C4=O)OC(C)C1O)C(=O)OC (some centres not stated) | 97% (active) |
| CCOc1ccc(N=Nc2ccccc2)cc1 | -39% (inactive) |
| O=C(CNS(=O)(=O)Cc1ccccc1)NCC(=O)NNc1ccccc1 | 63% (inactive) |
| CC1(C)c2ccccc2Cc2cc3ccccc3nc21 | 97% (active) |
| CC(=O)Nc1ccc(C(C)(C)c2ccc(C)cc2)cc1 | 96% (active) |
| CC[C@]1(O)C[C@H]2[C@@H]3CCc4cc(OC)ccc4[C@H]3CC[C@]2(C)[C@H]1O | 98% (active) |
| CCCCSc1nc2c([nH]1)c(=S)n(C)c(=S)n2C | 67% (inactive) |
| CN(Cc1cc(C(C)(C)C)cc(Br)c1O)Cc1cc(C(C)(C)C)cc(Br)c1O | 64% (inactive) |
| Oc1cc2c(cc1C(c1ccc(F)cc1)N1CCCCC1)OCO2 (configuration not stated) | 77% (active) |
| CCCCCCCN(CCCCCCC)CC(O)Cc1cc2c(c3ccccc13)CCCC2 (configuration not stated) | 98% (active) |
| Cc1c2ccncc2c(C)c2c1sc1ccccc12 | 94% (active) |
| c1ccc2c(c1)OCC(CNCCNCC1COc3ccccc3O1)O2 (configuration not stated) | 86% (active) |
| CC(C)(C)c1ccc(Sc2ncnc3ccccc23)cc1 | 89% (active) |
| C(#Cc1ccccc1)Sc1ccccc1 | 18% (inactive) |
